Experimental data: the supplement of paper PMC6522484
± gives the standard deviation of the averaged measurements.

Assays:
[1] = test system: DLD1; experiment: cell viability (CellTiter-Glo) relative to plate median (fraction of plate median); higher = more viable cells; conditions: 5 µM; treatment time 24 h; reporter: 7TFP
In short: (§1)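 Two independent replicates were averaged for each reported value. Library compounds were applied at a final 5 µM for 24 h to colorectal cancer cell lines stably expressing lentiviral TCF/Wnt firefly luciferase reporters. Firefly luciferase or CellTiterGlo luminescence from each well was normalised to the plate median.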

[2] = test system: HCT116; experiment: as above; conditions: 5 µM; treatment time 24 h; reporter: TCF4/Wnt
In short: as §1

[3] = test system: SW480; experiment: as above; conditions: 5 µM; treatment time 24 h; reporter: 7TFP
In short: as §1

[4] = test system: DLD1; experiment: TCF/Wnt firefly luciferase reporter signal relative to plate median (fraction of plate median); higher = higher Wnt reporter signal; conditions: 5 µM; treatment time 24 h; reporter: 7TFP
In short: as §1

[5] = test system: SW480; experiment: as above; conditions: 5 µM; treatment time 24 h; reporter: 7TFP
In short: as §1

| Structure (SMILES) | cell viability [1] | cell viability [2] | cell viability [3] | TCF/Wnt firefly luciferase reporter signal [4] | TCF/Wnt firefly luciferase reporter signal [5] |
| --- | --- | --- | --- | --- | --- |
| Nc1ccc(S(=O)(=O)NC(=O)c2ccccc2)cc1 | 1.07 ± 0.12 | 0.954 ± 0.12 | 1.11 ± 0.064 | 0.875 ± 0.15 | 1.02 ± 0.014 |
| COc1cc2c(cc1OC)[C@@H]1C(=O)c3ccc4c(c3O[C@@H]1CO2)C=CC(C)(C)O4 | 1.09 ± 0.021 | 0.79 ± 0.14 | 1.02 ± 0.094 | 0.9 ± 0.1 | 0.884 |
| OCCN(CCO)c1nc(N2CCCCC2)c2nc(N(CCO)CCO)nc(N3CCCCC3)c2n1 | 0.905 ± 0.0042 | 0.991 ± 0.013 | 0.973 ± 0.016 | 1.13 ± 0.042 | 1.03 ± 0.028 |
| CN1CCCN=C1COC(=O)C(O)(c1ccccc1)C1CCCCC1 (stereo not given) | 1 ± 0.15 | 1.15 ± 0.12 | 1.05 ± 0.042 | 1.08 ± 0.042 | 1.065 ± 0.0071 |
| NC(Cn1ccc(=O)c(O)c1)C(=O)O (stereo not given) | 0.987 ± 0.076 | 0.8415 ± 0.00071 | 0.989 ± 0.044 | 0.85 ± 0.016 | 0.947 ± 0.12 |
| O=c1cc(-c2ccc(O)cc2)oc2cc(O[C@@H]3O[C@H](CO)[C@@H](O)[C@H](O)[C@H]3O[C@@H]3OC[C@](O)(CO)[C@H]3O)cc(O)c12 | 0.959 ± 0.052 | 1.04 ± 0.057 | 1 ± 0.021 | 1.045 ± 0.0071 | 1.04 ± 0.057 |
| C/C=C/C=C/[C@@H]1O[C@](O)([C@H](CC)C(=O)NC/C=C/C=C(\C)[C@@H](OC)[C@@H](C)[C@@H]2O[C@H](/C=C/C=C/C=C(\C)C(=O)c3c(O)ccn(C)c3=O)[C@H](O)[C@@H]2O)C[C@H](O)C1(C)C (single isomer, unassigned; isomere) [Heneicomycin (Isomere)] | 0.948 ± 0.037 | 1.04 ± 0.14 | 1.035 ± 0.0071 | 1.05 ± 0.064 | 1.03 ± 0.021 |
| CCOC(=O)[C@H](CCc1ccccc1)N[C@@H](C)C(=O)N1CCC[C@H]1C(=O)O | 0.971 ± 0.018 | 1.11 ± 0.085 | 1 ± 0.029 | 1.04 ± 0.035 | 0.994 ± 0.023 |
| CCCCc1nc(Cl)c(CO)n1Cc1ccc(-c2ccccc2-c2nnn[nH]2)cc1 | 0.909 ± 0.09 | 0.921 ± 0.052 | 1.02 ± 0.045 | 1.08 ± 0.25 | 0.715 ± 0.37 |
| CC[C@H](CC[C@@H](C)[C@H]1CC[C@H]2[C@@H]3CC=C4C[C@@H](O)CC[C@]4(C)[C@H]3CC[C@]12C)C(C)C [beta-SITOSTEROL] | 1.07 ± 0.13 | 1.03 ± 0.035 | 1.13 ± 0.014 | 0.872 ± 0.0028 | 1.02 ± 0.035 |
| CC(=O)O[C@H]1CC[C@]2(C)[C@H]3CC[C@]4(C)C(=CC[C@@]5(C(=O)O)CCC(C)(C)C[C@H]54)[C@]3(C)CC[C@H]2C1(C)C [3-Acetylaleuritolic acid] | 1.01 ± 0.11 | 1.04 ± 0.11 | 1.01 ± 0.044 | 0.879 ± 0.0085 | 1.02 ± 0.06 |
| COc1ccc2c(=O)ccoc2c1 | 0.979 ± 0.059 | 0.933 ± 0.11 | 0.942 ± 0.0071 | 1.03 ± 0.021 | 1.05 ± 0.1 |
| Cc1oc(C(C)O)c2c1C(=O)c1c(O)cccc1C2=O (stereo not given) [Bhimamycin A] | 1.14 ± 0.014 | 0.958 ± 0.06 | 1.23 ± 0.13 | 0.9925 ± 0.0092 | 1.07 ± 0.042 |
| COc1cc2ccc(=O)oc2c(OC)c1OC | 1.05 ± 0.075 | 1.05 ± 0.064 | 1.025 ± 0.0071 | 0.993 ± 0.081 | 0.931 ± 0.045 |
| C[C@@H]1O[C@@H](O[C@H]2[C@H](Oc3cc(O)c4c(=O)cc(-c5ccc(O)cc5)oc4c3)O[C@H](CO)[C@@H](O)[C@@H]2O)[C@H](O)[C@H](O)[C@H]1O | 1.04 ± 0.035 | 1.03 ± 0.054 | 0.98 ± 0.015 | 0.989 ± 0.013 | 1.02 ± 0.079 |
| CCN(CC)C(=O)c1cccc(C)c1 | 0.954 ± 0.041 | 1.01 ± 0.05 | 0.991 ± 0.028 | 1.03 ± 0.079 | 0.923 ± 0.061 |
| CC(=O)S[C@@H]1CC2=CC(=O)CC[C@]2(C)[C@H]2CC[C@@]3(C)[C@@H](CC[C@@]34CCC(=O)O4)[C@H]12 | 1.11 ± 0.014 | 0.97 ± 0.04 | 1.06 ± 0.064 | 0.878 ± 0.15 | 0.955 ± 0.016 |

| Structure (SMILES) | cell viability [1] | cell viability [2] | cell viability [3] | TCF/Wnt firefly luciferase reporter signal [4] | TCF/Wnt firefly luciferase reporter signal [5] |
| --- | --- | --- | --- | --- | --- |
| CC1CCC2(OC1)OC1CC3C4CCC5C[C@@H](O)CCC5(C)C4=CCC3(C)C1[C@@H]2C (stereo partly drawn) [3beta-HYDROXYISOALLOSPIROST-9(11)-ENE] | 1.02 ± 0.021 | 0.997 ± 0.12 | 0.973 ± 0.052 | 1.02 ± 0.11 | 1.01 ± 0.016 |
| COC1=C(O)C(=O)c2c(cc3oc(C(C)=O)c(O)c3c2O)C1=O | 1.03 ± 0.055 | 1.07 ± 0.064 | 0.985 ± 0.064 | 1.05 ± 0.11 | 0.949 ± 0.027 |
| CCCc1cc(=O)[nH]c(=S)[nH]1 | 0.959 ± 0.033 | 1.065 ± 0.0071 | 0.998 ± 0.031 | 0.98 ± 0.057 | 1.02 ± 0.028 |
| COc1ccccc1OCC(O)CN1CCN(CC(=O)Nc2c(C)cccc2C)CC1 (stereo not given) | 0.977 ± 0.018 | 0.927 ± 0.018 | 0.944 ± 0.013 | 1.04 ± 0.028 | 0.881 ± 0.0092 |
| CN(C(=O)CN(CCO)CC(=O)N(C)C(C)(C)Cc1ccccc1)C(C)(C)Cc1ccccc1 | 1.01 ± 0.022 | 1.04 ± 0.11 | 1.11 | 1.15 ± 0.05 | 1.025 ± 0.0071 |
| NC(N)=Nc1nc(CSCC/C(N)=N/S(N)(=O)=O)cs1 | 1 ± 0.083 | 1.01 ± 0.028 | 0.916 ± 0.054 | 1.12 ± 0.092 | 1.11 ± 0.035 |
| CC[C@H]1OC(=O)[C@H](C)C(=O)[C@H](C)[C@@H](O[C@@H]2O[C@H](C)C[C@H](N(C)C)[C@H]2O)[C@](C)(OC)C[C@@H](C)C(=O)[C@H](C)[C@H]2N(CCCCn3cnc(-c4cccnc4)c3)C(=O)O[C@]12C | 0.997 ± 0.018 | 0.968 ± 0.1 | 1.02 ± 0.04 | 1.07 ± 0.05 | 1.07 ± 0.035 |
| CC(C)C[C@H]1NC(=O)[C@@H](NC(=O)c2ncccc2O)[C@@H](C)OC(=O)[C@H](c2ccccc2)N(C)C(=O)[C@H](C)NC(=O)[C@H]([C@@H](C)C(C)C)N(C)C(=O)CN(C)C(=O)[C@H]2C[C@@H](O)CN2C1=O [Viridogrisein] | 1.04 ± 0.11 | 0.954 ± 0.066 | 0.971 ± 0.11 | 1.12 ± 0.021 | 0.999 ± 0.073 |
| CN1CCC[C@@H]1CCO[C@](C)(c1ccccc1)c1ccc(Cl)cc1 | 0.982 ± 0.096 | 0.917 ± 0.018 | 1.05 ± 0.042 | 0.913 ± 0.19 | 0.87 ± 0.041 |
| CCCCCCCCCCCCCCCCOP(=O)([O-])OCC[N+](C)(C)C | 1.04 ± 0.035 | 0.984 ± 0.0099 | 0.969 ± 0.035 | 1.07 ± 0.16 | 1.04 ± 0.05 |
| Nc1ncnc2c1ncn2[C@@H]1O[C@H](COP(=O)(O)O)[C@@H](O)[C@H]1O | 0.958 ± 0.025 | 0.983 ± 0.081 | 1.03 ± 0.059 | 1.09 | 0.974 ± 0.12 |
| COc1ccnc(C[S+]([O-])c2nc3cc(OC(F)F)ccc3[nH]2)c1OC (stereo not given) | 0.961 ± 0.0042 | 1.03 ± 0.014 | 0.974 ± 0.036 | 1.06 ± 0.05 | 1.05 ± 0.071 |
| CC(C)[C@@H](C)/C=C/[C@@H](C)[C@H]1CC[C@H]2C3=CC=C4C[C@@H](O)CC[C@]4(C)[C@H]3CC[C@]12C | 1.05 ± 0.05 | 1.03 ± 0.14 | 1.14 ± 0.099 | 0.912 ± 0.079 | 1 ± 0.083 |
| C[C@]12C=CC(=O)C=C1CC[C@@H]1[C@@H]2[C@@H](O)C[C@@]2(C)[C@H]1CC[C@]2(O)C(=O)COP(=O)(O)O | 1.04 ± 0.021 | 1 | 0.943 ± 0.033 | 1.04 ± 0.14 | 1.06 ± 0.014 |
| CCC(O)CC1CCC(C(C)C(=O)OC(C)CC2CCC(C(C)C(=O)O)O2)O1 (stereo not given) [Bonactin] | 0.944 ± 0.027 | 0.941 ± 0.11 | 0.974 ± 0.0014 | 0.962 ± 0.054 | 0.87 ± 0.12 |
| CCC[C@@H]1C[C@@H](C(=O)N[C@@H]([C@H]2O[C@H](SC)[C@H](O)[C@@H](O)[C@H]2O)[C@H](C)Cl)N(C)C1 | 0.966 ± 0.15 | 1 ± 0.042 | 1.07 ± 0.057 | 0.907 ± 0.028 | 1.04 ± 0.028 |
| CC(=O)O[C@H]1C[C@@]2(C)[C@@H](C[C@@H](O)[C@H]3[C@@]4(C)CC[C@@H](O)[C@@H](C)[C@@H]4CC[C@@]32C)/C1=C(\CCC=C(C)C)C(=O)O | 1.04 ± 0.05 | 1 ± 0.054 | 1.04 ± 0.028 | 1.12 ± 0.05 | 1.06 ± 0.064 |
